Compounds without any hit were thinned out: in the full panel of roughly 83,000, 20% have a hit.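 Activity criterion: percent growth below 10, measured after cells in 96-well plates were exposed to a single compound concentration for 48 hours.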 Values without a mark were called inactive. Activity calls are given as the source filed them.

Some test systems named below: NCI-H23 lung; NCI-H226 lung; HOP-62 NSCLC; NCI-H460 lung; HOP-92 NSCLC; NCI-H522 lung; A549/ATCC NSCLC; 786-0 renal; COLO 205 colon; DU-145 prostate; K-562 leukemia; MALME-3M melanoma; MDA-MB-231 breast; RXF 393 renal; SF-268 CNS; SF-295 CNS; SF-539 CNS; UACC-257 melanoma; M14 melanoma.
What all share (assay): NCI-60 one-dose screen, 48 h (100 = growth as untreated, 0 = no growth, -100 = all killed)
Common to all, as to conditions: 10 µM unless noted

For `C=C(C)[C@@H]1CC[C@]2(CO)CC[C@]3(C)[C@H](CC[C@@H]4[C@@]5(C)CC[C@H](NCO)C(C)(C)[C@@H]5CC[C@]43C)[C@@H]12`, the growth in the test on NCI-H23 lung is -20.9% (active); with NCI-H226 lung it was 72.5%; in the test on HOP-62 NSCLC, -61.9% (active); with NCI-H460 lung it was -86.1% (active); in the test with HOP-92 NSCLC it was 42.2%; in the test on NCI-H522 lung it was -42.7% (active). The growth in the test on A549/ATCC NSCLC is -45.7% (active); in the test with 786-0 renal, -94% (active); in the test with COLO 205 colon, -57.1% (active); in the test on DU-145 prostate, -69.2% (active); in the test on K-562 leukemia it was 0.949% (active); with MALME-3M melanoma, -81.2% (active). The growth was -86.2% (active) in the test with MDA-MB-231 breast; -79.3% (active) with RXF 393 renal; 59.1% with SF-268 CNS; 57.4% in the test on SF-295 CNS; -95.6% (active) in the test on SF-539 CNS; -51.6% (active) in the test on UACC-257 melanoma. Besides, the growth in the test on M14 melanoma was -62.2% (active).
`CCOC(=O)c1nn(-c2ccc(S(N)(=O)=O)cc2)c2nc(C)cc(=O)n12`: the growth with NCI-H23 lung was 98.5%; with NCI-H226 lung it was 104%; with HOP-62 NSCLC, 102%; in the test with NCI-H460 lung, 109%; with HOP-92 NSCLC, 95%; in the test with NCI-H522 lung, 100%. Besides, the growth with A549/ATCC NSCLC is 102%; with 786-0 renal, 96.5%; with COLO 205 colon it was 114%; in the test on DU-145 prostate it was 108%; in the test on K-562 leukemia it was 102%; with MALME-3M melanoma, 106%. Further, the growth in the test with MDA-MB-231 breast was 102%; with RXF 393 renal, 104%; in the test on SF-268 CNS, 103%; in the test on SF-295 CNS, 103%; in the test with SF-539 CNS, 97.8%; in the test on UACC-257 melanoma, 112%. Further, the growth in the test on M14 melanoma was 104%.
As for `O=C(OC(CO)C(=O)NC12CC3CC(CC(C3)C1)C2)c1ccc(Cl)cc1` (stereo unspecified), the growth in the test with NCI-H23 lung is 105%; in the test on NCI-H226 lung it was 92.4%; with HOP-62 NSCLC it was 103%; with NCI-H460 lung it was 107%; in the test on HOP-92 NSCLC it was 87.2%; with NCI-H522 lung it was 99.3%. The growth in the test on A549/ATCC NSCLC is 97.2%; in the test on 786-0 renal, 101%; in the test on COLO 205 colon it was 110%; in the test on DU-145 prostate it was 103%; with K-562 leukemia, 95.5%; in the test on MALME-3M melanoma it was 104%. The growth in the test with MDA-MB-231 breast was 105%; in the test on RXF 393 renal, 103%; in the test on SF-268 CNS it was 104%; with SF-295 CNS, 100%; with SF-539 CNS it was 96%; with UACC-257 melanoma, 100%. In the test on M14 melanoma, the growth was 97.6%.
As to `Clc1ccc2c(NC3CCC(N4CCOCC4)CC3)ccnc2c1` (stereo unspecified), the growth in the test on NCI-H23 lung is 62.2%; in the test on NCI-H226 lung, 68.9%; in the test with HOP-62 NSCLC, 66.7%; with NCI-H460 lung, 81.8%; with HOP-92 NSCLC, 48.7%; with NCI-H522 lung it was 80.8%. Also, the growth in the test with A549/ATCC NSCLC is 74.5%; with 786-0 renal, 70.6%; with COLO 205 colon it was 81.4%; in the test on DU-145 prostate it was 90.9%; in the test on K-562 leukemia, 48.6%; in the test on MALME-3M melanoma it was 89.3%. The growth was 81.7% in the test on MDA-MB-231 breast; 90.3% with RXF 393 renal; 108% in the test with SF-268 CNS; 47.1% in the test on SF-295 CNS; 91.4% with SF-539 CNS; 56.6% with UACC-257 melanoma. Moreover, the growth in the test with M14 melanoma is 84%.
`CCOC(=O)C(=O)C(C(=O)OCC)c1ccccc1` (stereo unspecified): the growth in the test with NCI-H23 lung was 107%; in the test on NCI-H226 lung, 107%; with HOP-62 NSCLC, 107%; with NCI-H460 lung it was 110%; in the test on HOP-92 NSCLC, 107%; in the test with NCI-H522 lung it was 101%. In addition, the growth with A549/ATCC NSCLC is 122%; in the test on 786-0 renal it was 93.3%; in the test with COLO 205 colon, 118%; with DU-145 prostate, 120%; in the test on K-562 leukemia, 86.7%; in the test on MALME-3M melanoma, 93.2%. Also, the growth in the test on MDA-MB-231 breast is 94.1%; in the test on RXF 393 renal it was 113%; with SF-268 CNS, 103%; in the test with SF-295 CNS it was 139%; with SF-539 CNS, 118%; with UACC-257 melanoma, 123%. Further, the growth in the test with M14 melanoma is 100%.
As for `COc1cc2ncnc(Nc3ccc(S(=O)(=O)Nc4cc(C)on4)cc3)c2cc1OCCCN1CCN(c2ccc(F)cc2)CC1`, the growth in the test on NCI-H23 lung is 105%; in the test on NCI-H226 lung it was 98.1%; in the test on HOP-62 NSCLC it was 92.2%; with NCI-H460 lung, 102%; in the test with HOP-92 NSCLC it was 125%; with NCI-H522 lung, 91%. For the same compound, the growth in the test with A549/ATCC NSCLC is 101%; in the test with 786-0 renal, 110%; in the test on COLO 205 colon, 105%; with DU-145 prostate, 112%; with K-562 leukemia, 89.8%; in the test on MALME-3M melanoma, 99.3%. For the same compound, the growth in the test on MDA-MB-231 breast was 89.6%; in the test on RXF 393 renal it was 105%; with SF-268 CNS, 97.9%; in the test on SF-295 CNS, 102%; with SF-539 CNS, 96.4%; in the test on UACC-257 melanoma, 106%. Besides, in the test with M14 melanoma, the growth is 108%.
Turning to `COc1ccc2c(c1OC)CO[C@@H]2[C@H]1c2c(cc3c(c2OC)OCO3)CCN1S(=O)(=O)c1cn(C)cn1`, the growth in the test on NCI-H23 lung is 32.9%; in the test on NCI-H226 lung it was 73.6%; in the test on HOP-62 NSCLC, 30.9%; with NCI-H460 lung, 6.13% (active); with HOP-92 NSCLC, 60.7%; with NCI-H522 lung, 19.4%. Also, the growth was 21.2% in the test on A549/ATCC NSCLC; 41.9% with 786-0 renal; 0.532% (active) with COLO 205 colon; 11.1% in the test on DU-145 prostate; 10.7% in the test on K-562 leukemia; 45.6% with MALME-3M melanoma. Further, the growth in the test on MDA-MB-231 breast is 30.4%; in the test on RXF 393 renal it was -27.9% (active); in the test with SF-268 CNS, 40.8%; in the test on SF-295 CNS, 14.5%; with SF-539 CNS it was -14.2% (active); in the test with UACC-257 melanoma, 56.2%.
`CCOC(=O)C1=C(c2ccccc2)N=C2SC=C(c3ccc(Cl)cc3)N2C1c1ccc(Cl)cc1` (stereo unspecified): the growth in the test with NCI-H23 lung is 64.2%; in the test with NCI-H226 lung it was 79.5%; in the test on HOP-62 NSCLC, 91.6%; with NCI-H460 lung it was 83.3%; in the test with HOP-92 NSCLC it was 69.8%; in the test with NCI-H522 lung it was 79.9%. Besides, the growth in the test on A549/ATCC NSCLC is 77%; with 786-0 renal, 84.4%; with COLO 205 colon, 76.2%; in the test with DU-145 prostate, 87.7%; in the test on K-562 leukemia, 73.8%; in the test on MALME-3M melanoma, 87.2%. Besides, the growth is 74.2% in the test with MDA-MB-231 breast; 72% in the test with RXF 393 renal; 78.8% in the test with SF-268 CNS; 88.9% in the test on SF-295 CNS; 92.8% with SF-539 CNS; 64.9% with UACC-257 melanoma. Also, in the test on M14 melanoma, the growth is 82.8%.

Values taken from PubChem BioAssay (NCI).
